GDH-TPI counter-1 = counter-screen for M. tuberculosis FBA inhibitors: GDH-TPI coupled enzymes; GDH-TPI coupled enzyme counterscreen, NADH absorbance; inhibition, % at 4.8 µM; 1.2% of 360,000 active; AID 588335; in the data active means inhibition above about 30%;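 further: 0% = DMSO wells and 100% = wells lacking the enzyme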
CCHF vOTU inh = blocks the CCHF virus ovarian tumor domain protease; CCHFV vOTU protease, Pep-AMC fluorescence; inhibition, % at 11.5 µM; 0.55% of 370,000 active; in the data active means inhibition above about 30%; further: 0% = vehicle wells with enzyme and 100% = no enzyme wells
RecA intein inh = inhibitors of M. tuberculosis RecA intein splicing | inhibition, % (concentration not given with the values) | P9WHJ3 | 0.75% of 290,000 active | cell-free RecA intein splicing, fluorescence | AID 2221; in the data active means inhibition above about 30%;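 further: 0% = vehicle wells and 100% = reference inhibitor control wells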
FBA Mtb inh = inhibits M. tuberculosis FBA enzyme. P9WQA3. purified M. tuberculosis FBA, fluorescence read-out. inhibition, % at 1 µM. 2.3% of 360,000 active. AID 588726;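 further: 0% = vehicle and 100% = reference inhibitor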
Target sequence (P9WQA3 whole entry, looked up): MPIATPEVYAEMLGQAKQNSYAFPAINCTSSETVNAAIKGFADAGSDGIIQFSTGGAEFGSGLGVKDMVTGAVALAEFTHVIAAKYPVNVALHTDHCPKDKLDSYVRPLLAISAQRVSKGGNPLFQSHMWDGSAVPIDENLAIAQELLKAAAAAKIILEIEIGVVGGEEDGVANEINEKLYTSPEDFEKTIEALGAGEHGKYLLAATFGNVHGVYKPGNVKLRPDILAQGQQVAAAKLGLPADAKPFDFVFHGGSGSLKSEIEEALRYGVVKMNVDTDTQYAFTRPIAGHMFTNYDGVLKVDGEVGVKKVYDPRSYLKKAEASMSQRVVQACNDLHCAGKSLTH
Mtb FBA confirm = confirmation of M. tuberculosis fructose-bisphosphate aldolase inhibitors. shares compounds with FBA Mtb inh. purified M. tuberculosis FBA, fluorescence read-out. inhibition, % at 1 µM. 78% of 5,600 active. AID 651616;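 further: 0% = vehicle wells and 100% = reference inhibitor wells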
GDH-TPI counter-2 = counter-screen for M. tuberculosis FBA inhibitors: GDH-TPI coupled enzyme inhibition; inhibition, % at 1 µM; shares compounds with FBA Mtb inh; 81% of 5,600 active; GDH-TPI coupled enzyme counterscreen, fluorescence; AID 652141; in the data active means inhibition above about 10%
GDH-TPI dose = GDH-TPI dose response counter-screen for Mtb FBA | shares compounds with FBA Mtb inh | GDH-TPI coupled enzyme assay, fluorescence, artifact counterscreen | IC50, µM | 79% of 170 active | AID 652145; call rule not given here
* marks the source's active call; other numbers are inactive results; i = inactive; / = no result shown; + = active, no number. In the library only some 4.2% were active in any assay of this set; here they are far more common. Unless noted, no stated cut-off is given here; in the data, active means inhibition above about 27%; inactive means the rest.

SMILES	GDH-TPI counter-1	CCHF vOTU inh	RecA intein inh	FBA Mtb inh	Mtb FBA confirm	GDH-TPI counter-2	others
Nc1c(C(=O)Nc2ccccc2F)sc2nc(-c3ccco3)ccc12	32*	-22	-23	40*	50*	43*
COc1ccc(OC)c(S(=O)(=O)NCC(c2cccs2)N2CCc3ccccc3C2)c1 (stereo not given)	7	-14	8	-2	/	/
CCN1CCN(C(=O)c2ccc3nc(-c4ccccc4)c(-c4ccccc4)nc3c2)CC1	25	-31	2	44*	129*	91*
Cc1nc(Nc2ccncc2)c2oc3ccccc3c2n1	33*	10	0	35*	161*	136*
OCCCNc1ncnc2oc(-c3ccccc3)c(-c3ccccc3)c12	11	-25	-1	89*	98*	79*
COc1ccc(C=NCCc2ccc(OC)c(OC)c2)cc1OC	4	-2	/	-2	/	/
CCn1c(=O)c2cc(C(=O)N3CCOCC3)sc2c2ccccc21	29	-8	1	17	/	/
CCOC(=O)CCNC(=O)N1CCCC(N2CCN(c3ccc(OC)cc3)CC2)C1 (stereo not given)	18	-17	/	1	/	/
COc1c(S(=O)(=O)NCCCn2ccnc2)ccc(Cl)c1Cl	-1	3	1	-1	/	/
CO/N=C(/C(=O)N[C@@H]1C(=O)N2C(C(=O)O)=CCS[C@H]12)c1cnc(N)s1	13	/	-9	2	/	/
N#CCCn1cc(C(N)=O)c(-c2cccs2)n1	-6	-6	-1	29*	75*	63*
CC(C)n1ncc2c(C(=O)NCC(=O)Nc3ccccc3Br)cc(C3CC3)nc21	5	/	/	30*	-2	0
CC(CCc1ccccc1)NC(=O)COC(=O)c1ccc(NC(=O)CC#N)cc1 (stereo not given)	6	-3	0	0	/	/
COc1ccc(CNC(=O)C2CCC(=O)N(C3CCCCCC3)C2)c(OC)c1 (stereo not given)	1	-16	/	-2	/	/
COCC1OC(OC(C)C(O)c2cnc3nc(N)[nH]c(=O)c3n2)C(O)C(OC)C1O (stereo not given)	-4	-154	/	103*	92*	66*
COc1ccc(Nc2nnc(-c3ccc(C)cc3)c3ccccc23)cc1C(=O)N1CCCCC1	13	8	0	3	/	/
O=c1c(-c2nnc(SCc3ccc(Cl)cc3Cl)o2)cccn1Cc1ccccc1	20	-20	3	52*	43*	23*
Cn1c(=O)c2[nH]c(NN=Cc3ccc(F)cc3)nc2n(C)c1=O	29	3	/	-1	/	/
COc1ccc(-n2c(C)c(C)c3c(N)ncnc32)cc1	-5	2	-2	3	/	/
COc1ccc(CCn2c(=N)c(C(=O)NCC3CCCO3)cc3c(=O)n4cccc(C)c4nc32)cc1 (stereo not given)	13	-12	-10	14	/	/
c1csc(-c2nc3c4ccccc4c4ccccc4c3[nH]2)c1	7	-45	13	58*	+	+
CSc1ccc(/C=C(\C(=O)O)c2ccc(S(=O)(=O)N3CCCCC3)s2)cc1	29	20	2	37*	1	-5
COc1cc2ccccc2cc1C(=O)OCC(=O)N1CCOCC1	-8	-73	-5	52*	180*	156*
CCNc1nc(NCC)nc(N/N=C/c2ccc(O)c(O)c2)n1	11	4	-5	-3	/	/
COc1ccc(-c2c(C#N)c(N)n(N)c(=O)c2C#N)cc1Cl	13	-3	-1	4	/	/
SMILES	GDH-TPI counter-1	CCHF vOTU inh	RecA intein inh	FBA Mtb inh	Mtb FBA confirm	GDH-TPI counter-2	others
Cc1ccc(CNC(=O)CN(C(=O)N2CCN(C)CC2)S(=O)(=O)c2ccc(C)cc2)cc1	-1	-3	-1	1	/	/
O=C(CCN1CCOCC1)NNC(=O)c1ccc([N+](=O)[O-])cc1[N+](=O)[O-]	1	-4	/	-1	/	/
COc1cc2cnc(-c3ccccc3)cc2cc1OC	16	2	/	6	/	/
CCc1cc(=O)n2[nH]c(-c3ccccc3)c(-c3ccccc3)c2n1	12	3	-1	34*	150*	111*
Cc1cc(SCC2=NNC(=O)C2)c(Cl)cc1Cl	6	-2	/	-1	/	/
O=c1c2ccccc2[nH]c2ccc(O)cc12	-6	-23	i	28*	+	+
Cc1cc(C)n(-c2ccc(NC(=O)C3CCCCN3C(=O)c3sccc3C)cc2)n1 (stereo not given)	12	-5	/	1	/	/
Cn1c(=O)c2cc(S(=O)(=O)N3CCN(c4ccccc4Cl)CC3)ccc2n(C)c1=O	/	0	/	/	/	/
COc1ccc2ccccc2c1C1NC(=O)c2ccccc2N1 (stereo not given)	6	-47	/	44*	102*	74*
Cc1ccc(C2=CC(c3ccc(C)cc3)n3ncnc3N2)cc1 (stereo not given)	13	-1	-91	35*	119*	95*
NC(=O)NN=C1CC2CC1C1C=CCC21 (stereo not given)	11	-5	/	4	/	/
COc1ccc(Cl)cc1-c1nc(SCC(=O)NC(C)(C)C)n[nH]1	-8	1	-3	29*	100*	93*
CCOC(=O)C1CCCN(C(=O)CCC(=O)Nc2ccc3nc(N4CCOCC4)cc(C)c3c2)C1 (stereo not given)	12	-62	-4	67*	89*	69*
Cc1c(C(=O)O)oc2c3c(ccc12)OCCO3	9	9	3	60*	99*	87*
COc1ccccc1/C=N/NC(=O)c1nnn(-c2nonc2N)c1-c1ccccc1	14	2	-6	-1	/	/
CCN(CC)c1ccc(C2C(C(=O)Nc3ccccn3)=C(C)NC3=C2C(=O)CC(C)(C)C3)cc1 (stereo not given)	-4	-9	-26	2	/	/
COc1cc(NC(=O)Nc2ccc(Cl)c(Cl)c2)c(C(=O)O)cc1OC	5	-23	0	104*	49*	47*
O=c1cc(C(F)F)oc2c1ccc1ccccc12	17	-18	0	31*	59*	46*
Cc1ccc(-c2cc(C)nc3nc(N)nn23)cc1	17	-35	/	83*	61*	51*
O=C(NCCO)c1cccc(-c2cccc3nncn23)c1	7	-21	/	75*	72*	42*
CC(Oc1ccc2ccc(=O)oc2c1)C(=O)NCCN1CCOCC1 (stereo not given)	21	1	-4	28*	151*	110*
CCCCNC(=O)CCC(=O)Nc1ccc2nc(N3CCOCC3)cc(C)c2c1	3	-69	2	62*	4	-7
CCOC(=O)CN1C(=O)N[C@@H](c2cccc(F)c2)C(C(C)=O)=C1C	2	3	3	-2	/	/
COc1cc(C(=O)N/N=C/c2sccc2C)cc(OC)c1OC	24	3	7	0	/	/
